Test results: the antibiotic and cytotoxicity screens of Wong et al. (2023)
The whole screen tested about 39,000 compounds, of which about 3,300 (8.5%) were called active. Shown is part of a subset that was picked to be rich in actives.

These compounds were tested on HepG2 (assay: cytotoxicity call (relative viability < 0.9)). Conditions: 10 µM.

SMILES	cytotoxicity call
C[C@@H]1CN([C@@H](C)CO)C(=O)c2cc(NC(=O)Nc3ccc(F)cc3)ccc2O[C@H]1CN(C)Cc1ccc(Oc2ccccc2)cc1	inactive
COc1ccc(cc1)CN1CC[C@]2(CC1)CN([C@@H](CO)c1[nH]c3cc(ccc3c12)OC)C(=O)Nc1ccc(cc1)F	active
C[C@@H]1CCCCO[C@@H](CN(C)Cc2ccccc2)[C@H](C)CN([C@H](C)CO)C(=O)c2cc(NC(=O)c3ccccc3)ccc2O1	inactive
C[C@@H]1CN([C@H](C)CO)C(=O)c2cc(NC(=O)Nc3cccc4ccccc34)ccc2O[C@@H](C)CCCCO[C@@H]1CN(C)Cc1ccc2c(c1)OCO2	active
C[C@@H]1CCCCO[C@@H](CN(C)C(=O)Cc2ccccc2)[C@@H](C)CN([C@H](C)CO)C(=O)c2cc(NC(=O)Nc3ccc(F)cc3)ccc2O1	inactive
O=C(C[C@@H]1CC[C@H]2[C@@H](COC[C@H](O)CN2S(=O)(=O)c2ccccc2)O1)NCc1ccc(-c2ccccc2)cc1	inactive
Cc1noc(C)c1S(=O)(=O)N(C)C[C@@H]1Oc2ccc(N(C)C)cc2CC(=O)N([C@@H](C)CO)C[C@H]1C	inactive
C[C@H](CO)N1C[C@H](C)[C@H](CN(C)Cc2ccc(-c3ccccc3)cc2)Oc2ccc(NC(=O)Nc3ccc(C(F)(F)F)cc3)cc2C1=O	active
COc1ccc(S(=O)(=O)N(C)C[C@H]2OCCCC[C@H](C)Oc3ccc(NC(=O)Nc4cccc5ccccc45)cc3C(=O)N([C@H](C)CO)C[C@@H]2C)cc1	inactive
COc1ccc(NC(=O)Nc2ccc3c(c2)C(=O)N([C@H](C)CO)C[C@@H](C)[C@H](CN(C)Cc2ccc(C(F)(F)F)cc2)OCCCC[C@H](C)O3)cc1	inactive
CN(C[C@@H](O)CN)S(=O)(=O)c1ccccc1	inactive
O=C1c2ccccc2[C@@]2(Cc3ccccc3N(CC(F)(F)F)C2=O)[C@H](c2ccc(CO)cc2)N1Cc1ccccc1	inactive
C[C@H](CO)N1C[C@H](C)[C@H](CN(C)Cc2ccccc2)Oc2ccc(NC(=O)CCCN(C)C)cc2C1=O	inactive
CN1C(=O)c2cc(NC(=O)Cc3cccs3)ccc2OC[C@H]2O[C@@H](CC(=O)NCc3ccc(-c4ccccc4)cc3)CC[C@@H]21	inactive
CC1OC(OC2C(Oc3cc(O)c4c(=O)cc(-c5ccc(O)cc5)oc4c3)OC(CO)C(O)C2O)C(O)C(O)C1O (configuration not stated)	inactive
C[C@H](CO)N1C[C@H](C)[C@@H](CN(C)Cc2ccc(Oc3ccccc3)cc2)Oc2ccc(NC(=O)CCC(F)(F)F)cc2CC1=O	active
COc1ccc(CN(C)C[C@@H]2OCCCC[C@@H](C)Oc3ccc(NC(=O)CCCCCC(=O)Nc4ccccc4N)cc3C(=O)N([C@H](C)CO)C[C@@H]2C)cc1	inactive
C[C@@H]1CCCCO[C@@H](CN(C)Cc2ccc(Cl)c(Cl)c2)[C@H](C)CN([C@H](C)CO)C(=O)c2cc(NC(=O)Nc3cccc4ccccc34)ccc2O1	inactive
C[C@@H]1CCCCO[C@@H](CN(C)Cc2ccc(Cl)c(Cl)c2)[C@H](C)CN([C@H](C)CO)C(=O)c2cc(NC(=O)Nc3ccc4c(c3)OCO4)ccc2O1	inactive
CN1CCN(C(=O)C[C@@H]2CC[C@@H]3[C@H](COc4ccc(NC(=O)C5CCOCC5)cc4C(=O)N3C)O2)CC1	inactive
C[C@@H]1CCCCO[C@@H](CN(C)CC2CC2)[C@H](C)CN([C@@H](C)CO)C(=O)c2cc(NC(=O)c3ccccc3)ccc2O1	inactive

SMILES	cytotoxicity call
C[C@@H]1CN([C@H](C)CO)C(=O)c2cc(NC(=O)C3CCCCC3)ccc2O[C@@H](C)CCCCO[C@H]1CN(C)S(=O)(=O)c1ccc(Cl)cc1	inactive
C[C@H]1CN([C@@H](C)CO)C(=O)Cc2cc(N(C)C)ccc2O[C@H]1CN(C)S(=O)(=O)c1ccc(F)cc1	inactive
O=C(C[C@@H]1CC[C@@H]2[C@H](COC[C@@H](O)CN2S(=O)(=O)c2ccccc2F)O1)NCc1ccccc1F	inactive
CC(C)NC(=O)Nc1cccc2c1O[C@H](CN(C)Cc1ccc3c(c1)OCO3)[C@@H](C)CN([C@@H](C)CO)C2=O	inactive
C[C@@H]1CCCCO[C@@H](CN(C)C)[C@H](C)CN([C@H](C)CO)C(=O)c2cc(NC(=O)Nc3ccc(C(F)(F)F)cc3)ccc2O1	inactive
Cc1noc(C)c1S(=O)(=O)Nc1ccc2c(c1)CC(=O)N([C@H](C)CO)C[C@@H](C)[C@H](CN(C)Cc1ccc3c(c1)OCO3)O2	inactive
Cc1cc(C(=O)Nc2cccc3c2O[C@H](CN(C)Cc2ccc(Oc4ccccc4)cc2)[C@@H](C)CN([C@H](C)CO)C3=O)n(C)n1	active
C=C(C)[C@@H]1CC[C@]2(COC(C)=O)CC[C@]3(C)[C@H](CC[C@@H]4[C@@]5(C)CC[C@H](OC(C)=O)C(C)(C)[C@@H]5CC[C@]43C)[C@@H]12	inactive
C[C@@H]1CCCCO[C@@H](CN(C)Cc2ccc(C(F)(F)F)cc2)[C@H](C)CN([C@H](C)CO)C(=O)c2cc(NS(=O)(=O)c3cccs3)ccc2O1	active
Cc1ccc(S(=O)(=O)Nc2ccc3c(c2)C(=O)N([C@H](C)CO)C[C@@H](C)[C@H](CN(C)S(=O)(=O)c2ccc(C)cc2)OCCCC[C@@H](C)O3)cc1	inactive
CCCCc1oc2ccccc2c1C(=O)c1cc(I)c(OCCN(CC)CC)c(I)c1.Cl	active
C[C@H](CO)N1C[C@H](C)[C@@H](CN(C)S(=O)(=O)c2cccs2)OCCCC[C@H](C)Oc2ccc(NC(=O)Nc3ccc(F)cc3)cc2C1=O	inactive
C[C@H]1CCCCO[C@H](CN(C)C(=O)Nc2cccc3ccccc23)[C@@H](C)CN([C@@H](C)CO)C(=O)c2cc(NS(C)(=O)=O)ccc2O1	inactive
O=C(O)CCC(=O)Nc1ccccn1	inactive
CCCN(C)C[C@H]1OCCCC[C@H](C)Oc2ccc(NC(=O)Nc3ccc(C(F)(F)F)cc3)cc2C(=O)N([C@@H](C)CO)C[C@H]1C	active
C[C@@H]1CN([C@@H](C)CO)C(=O)c2cc(NC(=O)NC3CCCCC3)ccc2O[C@@H](C)CCCCO[C@H]1CN(C)C(=O)C1CCCCC1	active
COc1ccc(NC(=O)Nc2ccc3c(c2)C(=O)N([C@H](C)CO)C[C@@H](C)[C@@H](CN(C)Cc2ccccc2)OCCCC[C@@H](C)O3)cc1	inactive
Cc1ccc(-c2cc(C(F)(F)F)nn2-c2ccc(S(N)(=O)=O)cc2)cc1	active
CC(C)(C)OC(=O)C[C@@H]1CC=CC[C@@H](CC(=O)N[C@H](CO)Cc2ccccc2)C(=O)N[C@@H](C(C)(C)C)COC1=O	inactive
C=CC[C@@H](CC(=O)N[C@H](CO)Cc1ccccc1)C(=O)NCCOC(=O)[C@@H](CC=C)CC(=O)OC(C)(C)C	inactive
Cc1ccc(S(=O)(=O)Nc2ccc3c(c2)C(=O)N([C@@H](C)CO)C[C@@H](C)[C@@H](CN(C)Cc2ccc(C(F)(F)F)cc2)OCCCC[C@H](C)O3)cc1	inactive

SMILES	cytotoxicity call
O=C(C[C@@H]1C[C@H]2c3cc(NC(=O)c4ccc5c(c4)OCO5)ccc3O[C@H]2[C@@H](CO)O1)NCCc1ccccc1	inactive
O=C(C[C@@H]1C[C@H]2c3cc(NC(=O)NC4CCCC4)ccc3O[C@H]2[C@@H](CO)O1)NCc1ccc(Oc2ccccc2)cc1	inactive
Cc1noc(C)c1S(=O)(=O)Nc1ccc2c(c1)C(=O)N([C@@H](C)CO)C[C@@H](C)[C@@H](CN(C)C(=O)Nc1ccccc1)OCCCC[C@@H](C)O2	inactive
Cc1noc(C)c1NC(=O)Nc1ccc2c(c1)CC(=O)N([C@@H](C)CO)C[C@H](C)[C@@H](CN(C)S(=O)(=O)c1c(C)noc1C)O2	inactive
Cl.Cl.NCCNCCNCCN	inactive
C[C@@H]1CN([C@H](C)CO)C(=O)c2cc(NC(=O)CCCCCC(=O)Nc3ccccc3N)ccc2O[C@@H]1CN(C)S(C)(=O)=O	inactive
CCO[C@@H]1OC(C(=O)N2CCN(Cc3ccc4c(c3)OCO4)CC2)=C[C@H](C)[C@H]1CCCOC(=O)NCCCCCC(=O)NO	inactive
C[C@@H]1CCCCO[C@H](CN(C)Cc2ccc(Cl)c(Cl)c2)[C@@H](C)CN([C@H](C)CO)C(=O)c2cc(NC(=O)Cc3ccccc3)ccc2O1	active
C[C@H]1CN([C@@H](C)CO)C(=O)c2cccc(NC(=O)CCCCCC(=O)Nc3ccccc3N)c2O[C@H]1CN(C)C(=O)Nc1ccccc1	inactive
C[C@@H]1CN([C@@H](C)CO)C(=O)c2cc(NC(=O)Nc3ccc(F)cc3)ccc2O[C@@H](C)CCCCO[C@H]1CN(C)Cc1ccc(C(=O)O)cc1	inactive
CC(C)NC(=O)Nc1cccc2c1O[C@H](CN(C)C(=O)NC1CCCCC1)[C@@H](C)CN([C@@H](C)CO)C2=O	inactive
CCCN(C)C[C@H]1OCCCC[C@H](C)Oc2ccc(NS(=O)(=O)c3ccc(Cl)cc3)cc2C(=O)N([C@H](C)CO)C[C@H]1C	inactive
Cc1noc(C)c1S(=O)(=O)N(C)C[C@H]1Oc2ccc(NC(=O)Nc3ccc4c(c3)OCO4)cc2C(=O)N([C@@H](C)CO)C[C@H]1C	inactive
C[C@@H]1CN([C@@H](C)CO)C(=O)c2cc(NC(=O)c3ccncc3)ccc2O[C@@H](C)CCCCO[C@H]1CN(C)Cc1ccc(C(F)(F)F)cc1	inactive
C[C@@H]1CCCCO[C@@H](CN(C)Cc2ccc(Cl)c(Cl)c2)[C@@H](C)CN([C@H](C)CO)C(=O)c2cc(NS(=O)(=O)c3ccccc3)ccc2O1	active
C[C@H]1CN([C@@H](C)CO)C(=O)c2cccc(NC(=O)C3CCOCC3)c2O[C@H]1CN(C)C(=O)NC1CCCCC1	inactive
C[C@@H]1CCCCO[C@H](CN(C)Cc2ccc(C(F)(F)F)cc2)[C@H](C)CN([C@@H](C)CO)C(=O)c2cc(NS(=O)(=O)c3ccc(Cl)cc3)ccc2O1	active
C[C@@H]1CCCCO[C@@H](CN(C)S(=O)(=O)c2ccccc2)[C@H](C)CN([C@H](C)CO)C(=O)c2cc(NS(C)(=O)=O)ccc2O1	inactive
CC(C)CC#Cc1ccc2c(c1)O[C@H](CN(C)Cc1cncnc1)[C@@H](C)CN([C@H](C)CO)S2(=O)=O	inactive
C[C@@H]1CN([C@H](C)CO)C(=O)CCCn2nncc2CO[C@H]1CN(C)S(=O)(=O)c1ccc(Cl)cc1	inactive
